# From PubChem BioAssay (EPA / NIEHS)
# The source made the active and inactive calls. Rule for the calls: active = hit-call score of the fitted dose curve at least 0.9, where 1 is the maximum; inactive = score below 0.9.
# Tests used:
# Conditions in all cases: mRNA level, 48 h; actives raise or lower the signal
# [1] = read-out: Glutamate-cysteine ligase regulatory (GCLM), GCLM (gene 2730); experiment: LTEA_HepaRG_GCLM: Life Technologies and Expression Analysis (LTEA) Assay for Glutamate-cysteine ligase regulatory (GCLM) using HepaRG (AID 2283500)
# Summary of the method: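 GCLM expression quantified by qRT-PCR, normalized to three housekeeping genes, after 48 h chemical treatment of HepaRG cells in duplicate at 8 concentrations (top 100 uM, half-log steps, 0.5% DMSO). Changes fitted both directions against vehicle.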
# [2] = read-out: Hypoxia-inducible factor 1-alpha (Homo sapiens) (UniProt Q16665); experiment: LTEA_HepaRG_HIF1A: Life Technologies and Expression Analysis (LTEA) Assay for Hypoxia-inducible factor 1 (HIF1A) Trancription factor using HepaRG (AID 2283503)
# Summary of the method: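 HIF1A transcript level read by qRT-PCR (ACTB, GAPDH, POLR2A normalization) after 48 h chemical exposure of HepaRG cultures. Eight half-log concentrations, top 100 uM, 0.5% DMSO vehicle, duplicates; bidirectional curve fit against DMSO baseline.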
# [3] = read-out: 3-Hydroxy-3-Methylglutaryl-CoA Synthase 2 (HMGCS2), HMGCS2 (gene 3158); experiment: LTEA_HepaRG_HMGCS2: Life Technologies and Expression Analysis (LTEA) Assay for 3-Hydroxy-3-Methylglutaryl-CoA Synthase 2 (HMGCS2) using HepaRG (AID 2283504)
# Summary of the method: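 This steatosis marker was read as HMGCS2 mRNA change in HepaRG cells treated 48 h with up to 100 uM chemical. Normalisation used housekeeping genes; activity in either direction was fitted relative to 0.5% DMSO vehicle.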
# HGF (gene 3082) = experiment: LTEA_HepaRG_HGF: Life Technologies and Expression Analysis (LTEA) Assay for Hepatocyte Growth Facto (HGF) using HepaRG (AID 2283505)
# Summary of the method: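 Using HepaRG monolayers kept in 0.5% DMSO, chemicals were tested in duplicate over eight half-log concentrations from 100 uM for 48 h. Endpoint: HGF mRNA change relative to DMSO, normalized to ACTB/GAPDH/POLR2A.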
# [4] = read-out: Insulin Like Growth Factor 1 (IGF1), IGF1 (gene 3479); experiment: LTEA_HepaRG_IGF1: Life Technologies and Expression Analysis (LTEA) Assay for Insulin Like Growth Factor 1 (IGF1) using HepaRG (AID 2283506)
# Summary of the method: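 Expression measured by TaqMan qRT-PCR on a Fluidigm array, with three housekeeping genes for normalisation, after 48 h treatment of HepaRG cells. Top concentration 100 uM with half-log steps, 0.5% DMSO vehicle, bidirectional fit.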
# [5] = read-out: Intercellular Adhesion Molecule 1 (ICAM1), ICAM1 (gene 3383); experiment: LTEA_HepaRG_ICAM1: Life Technologies and Expression Analysis (LTEA) Assay for Intercellular Adhesion Molecule 1 (ICAM1) using HepaRG (AID 2283507)
# Summary of the method: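 Using the human liver line HepaRG, compounds are tested in duplicate over 48 h at concentrations up to 100 uM. Expression is determined by TaqMan qRT-PCR, normalized to endogenous controls, and analysed relative to 0.5% DMSO vehicle.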
# [6] = read-out: Insulin-like growth factor-binding protein 1 (IGFBP1), IGFBP1 (gene 3484); experiment: LTEA_HepaRG_IGFBP1: Life Technologies and Expression Analysis (LTEA) Assay for Insulin-like growth factor-binding protein 1 (IGFBP1) using HepaRG (AID 2283508)
# Summary of the method: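 HepaRG, 48 h, 8 conc. (max 100 uM, half-log), duplicates, 0.5% DMSO. Readout: TaqMan qRT-PCR, ACTB/GAPDH/POLR2A normalisation. Fit: bidirectional vs DMSO.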
# [7] = read-out: Interleukin 6 (IL6), IL6 (gene 3569); experiment: LTEA_HepaRG_IL6: Life Technologies and Expression Analysis (LTEA) Assay for Interleukin 6 (IL6) using HepaRG (AID 2283509)
# Summary of the method: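 Transcript levels, normalized to three housekeeping genes, were quantified by qRT-PCR after 48 h chemical treatment of HepaRG cells. Eight-point half-log series from 100 uM in 0.5% DMSO, duplicates. Fitted both directions against DMSO baseline.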
# [8] = read-out: Heat shock 70 kDa protein 1 (HSPA1A), gene 3303; experiment: LTEA_HepaRG_HSPA1A: Life Technologies and Expression Analysis (LTEA) Assay for Heat shock 70 kDa protein 1 (HSPA1A) using HepaRG (AID 2283502)
# Summary of the method: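 HSPA1A expression measured by qRT-PCR with ACTB/GAPDH/POLR2A normalization; curves fitted in both directions relative to DMSO vehicle. Exposure: 48 h in HepaRG cells, duplicate 8-point half-log series from 100 uM, 0.5% DMSO, serum-free induction medium.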
# Sequence of Hypoxia-inducible factor 1-alpha (Homo sapiens) (Q16665 whole entry, looked up): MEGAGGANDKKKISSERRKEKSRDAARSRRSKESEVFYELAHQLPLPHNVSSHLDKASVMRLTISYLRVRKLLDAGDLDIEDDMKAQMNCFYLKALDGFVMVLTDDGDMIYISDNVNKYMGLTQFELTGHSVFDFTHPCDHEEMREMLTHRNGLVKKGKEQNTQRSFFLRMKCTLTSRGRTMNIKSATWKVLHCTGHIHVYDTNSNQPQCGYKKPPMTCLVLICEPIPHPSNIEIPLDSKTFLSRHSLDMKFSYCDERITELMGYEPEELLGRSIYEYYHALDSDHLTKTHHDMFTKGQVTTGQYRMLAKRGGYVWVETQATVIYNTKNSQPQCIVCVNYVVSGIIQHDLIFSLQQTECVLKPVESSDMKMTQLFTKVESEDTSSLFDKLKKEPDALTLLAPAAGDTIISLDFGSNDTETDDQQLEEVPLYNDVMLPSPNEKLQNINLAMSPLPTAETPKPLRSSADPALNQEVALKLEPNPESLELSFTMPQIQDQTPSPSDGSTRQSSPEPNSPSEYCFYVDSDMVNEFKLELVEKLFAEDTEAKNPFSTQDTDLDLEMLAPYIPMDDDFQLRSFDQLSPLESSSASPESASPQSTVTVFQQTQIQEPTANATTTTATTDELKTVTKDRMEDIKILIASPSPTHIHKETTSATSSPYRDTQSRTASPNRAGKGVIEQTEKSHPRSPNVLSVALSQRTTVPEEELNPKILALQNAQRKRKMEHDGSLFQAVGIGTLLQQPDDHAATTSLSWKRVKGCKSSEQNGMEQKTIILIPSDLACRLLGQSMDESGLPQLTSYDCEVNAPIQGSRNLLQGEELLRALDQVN
compound,measurement,setting,value
CC(C)COC(=O)c1ccccc1C(=O)OCC(C)C,outcome,[1],inactive
same,outcome,[2],inactive
same,outcome,[3],inactive
same,outcome,HGF (gene 3082),inactive
same,outcome,[4],inactive
same,outcome,[5],inactive
same,outcome,[6],inactive
same,outcome,[7],inactive
COP(=S)(OC)SCN1C(=O)c2ccccc2C1=O,outcome,[1],inactive
same,outcome,[2],inactive
same,outcome,[3],inactive
same,outcome,HGF (gene 3082),inactive
same,outcome,[4],inactive
same,outcome,[5],inactive
same,outcome,[6],inactive
same,outcome,[7],inactive
CNC(=O)Oc1cccc2c1OC(C)(C)C2,outcome,[1],inactive
same,outcome,[2],inactive
same,AC50,[3],38.8 µM (active)
same,outcome,HGF (gene 3082),inactive
same,outcome,[4],inactive
same,outcome,[5],inactive
same,outcome,[6],inactive
same,outcome,[7],inactive
Oc1ccccc1Cl,outcome,[1],inactive
same,outcome,[2],inactive
same,outcome,[3],inactive
same,outcome,HGF (gene 3082),inactive
same,outcome,[4],inactive
same,outcome,[5],inactive
same,outcome,[6],inactive
same,outcome,[7],inactive
c1ccc2c(c1)oc1ccccc12,outcome,[1],inactive
same,outcome,[2],inactive
same,outcome,[3],inactive
same,outcome,HGF (gene 3082),inactive
same,outcome,[4],inactive
same,outcome,[5],inactive
same,outcome,[6],inactive
same,outcome,[7],inactive
CC(C)(C)C(O)(CCc1ccc(Cl)cc1)Cn1cncn1 (stereo not given),AC50,[1],50 µM (active)
same,outcome,[2],inactive
same,AC50,[3],72.3 µM (active)
same,AC50,HGF (gene 3082),79.1 µM (active)
same,AC50,[4],50 µM (active)
same,AC50,[5],50 µM (active)
same,AC50,[6],50 µM (active)
same,outcome,[7],inactive
CCCCCCCCOC(=O)c1ccc(C(=O)OCCCCCCCC)c(C(=O)OCCCCCCCC)c1,outcome,[1],inactive
same,outcome,[2],inactive
same,outcome,[3],inactive
same,outcome,HGF (gene 3082),inactive
same,outcome,[4],inactive
same,outcome,[5],inactive
same,outcome,[7],inactive
Nc1ccc([N+](=O)[O-])cc1,outcome,[1],inactive
same,outcome,[2],inactive
same,outcome,[3],inactive
same,outcome,HGF (gene 3082),inactive
same,outcome,[4],inactive
same,outcome,[5],inactive
same,outcome,[6],inactive
same,outcome,[7],inactive
Cc1ccc(N)cc1,outcome,[1],inactive
same,outcome,[2],inactive
same,outcome,[3],inactive
same,outcome,HGF (gene 3082),inactive
same,outcome,[4],inactive
same,outcome,[5],inactive
same,outcome,[6],inactive
same,outcome,[7],inactive
c1ccc(N=Nc2ccccc2)cc1,outcome,[1],inactive
same,outcome,[2],inactive
same,outcome,[3],inactive
same,outcome,HGF (gene 3082),inactive
same,outcome,[5],inactive
same,outcome,[6],inactive
same,outcome,[7],inactive
OCCCl,outcome,[1],inactive
same,outcome,[2],inactive
same,outcome,[3],inactive
same,outcome,HGF (gene 3082),inactive
same,outcome,[4],inactive
same,outcome,[5],inactive
same,outcome,[6],inactive
same,outcome,[7],inactive
c1ccc2c(c1)-c1cccc3cccc-2c13,outcome,[1],inactive
same,outcome,[8],inactive
same,outcome,[2],inactive
same,outcome,[3],inactive
same,outcome,HGF (gene 3082),inactive
same,outcome,[4],inactive
same,outcome,[5],inactive
same,outcome,[6],inactive
same,outcome,[7],inactive
CCN(CC)N=O,outcome,[1],inactive
same,outcome,[8],inactive
same,outcome,[2],inactive
same,outcome,[3],inactive
same,outcome,HGF (gene 3082),inactive
same,outcome,[4],inactive
same,outcome,[5],inactive
same,outcome,[6],inactive
same,outcome,[7],inactive
CO[C@@H]1[C@H](OC(=O)NC(=O)CCl)CC[C@]2(CO2)[C@H]1[C@@]1(C)O[C@@H]1CC=C(C)C,outcome,[1],inactive
same,outcome,[8],inactive
same,outcome,[2],inactive
same,outcome,[3],inactive
same,outcome,HGF (gene 3082),inactive
same,AC50,[4],3.17 µM (active)
same,outcome,[5],inactive
same,outcome,[6],inactive
same,outcome,[7],inactive
C1=Cc2cccc3cccc1c23,outcome,[1],inactive
same,outcome,[2],inactive
same,outcome,[3],inactive
same,outcome,HGF (gene 3082),inactive
same,outcome,[4],inactive
same,outcome,[5],inactive
same,outcome,[6],inactive
same,outcome,[7],inactive
[O-][Cl+]O,outcome,[1],inactive
same,outcome,[2],inactive
same,outcome,[3],inactive
same,outcome,HGF (gene 3082),inactive
same,outcome,[4],inactive
same,outcome,[5],inactive
same,outcome,[6],inactive
same,outcome,[7],inactive
CCOC(=O)[C@]1(c2ccccc2)Oc2ccccc2[C@@H]1N,AC50,[1],76.9 µM (active)
same,AC50,[2],82.2 µM (active)
same,AC50,[3],77.3 µM (active)
same,outcome,HGF (gene 3082),inactive
same,AC50,[4],80.2 µM (active)
same,outcome,[5],inactive
same,AC50,[6],91.6 µM (active)
same,AC50,[7],84.8 µM (active)
Cc1ccc(N)c(N)c1,outcome,[1],inactive
same,outcome,[8],inactive
same,outcome,[2],inactive
same,outcome,[3],inactive
same,outcome,HGF (gene 3082),inactive
same,outcome,[4],inactive
same,outcome,[5],inactive
same,outcome,[6],inactive
same,outcome,[7],inactive
Cc1cc(N=Nc2ccccc2C)ccc1N,AC50,[1],50 µM (active)
same,AC50,[2],7.09 µM (active)
same,AC50,[3],12.8 µM (active)
same,outcome,HGF (gene 3082),inactive
same,AC50,[4],4.25 µM (active)
same,outcome,[5],inactive
same,AC50,[6],9.92 µM (active)
same,outcome,[7],inactive
CCC[CH2][Sn]([Cl])([CH2]CCC)[CH2]CCC,outcome,[1],inactive
same,AC50,[2],2.07 µM (active)
same,AC50,[3],1.24 µM (active)
same,AC50,HGF (gene 3082),50 µM (active)
same,AC50,[4],4.72 µM (active)
same,outcome,[5],inactive
same,AC50,[6],2.29 µM (active)
same,AC50,[7],2.73 µM (active)
ClC1=C(Cl)C2(Cl)C3C(Cl)C=CC3C1(Cl)C2(Cl)Cl (stereo not given),AC50,[1],32.1 µM (active)
same,AC50,[2],33.8 µM (active)
same,outcome,[3],inactive
same,outcome,HGF (gene 3082),inactive
same,AC50,[4],5.6 µM (active)
same,outcome,[5],inactive
same,outcome,[6],inactive
same,outcome,[7],inactive
CC(C)(OOC(C)(C)c1ccccc1)c1ccccc1,outcome,[1],inactive
same,outcome,[2],inactive
same,outcome,[3],inactive
same,outcome,HGF (gene 3082),inactive
same,outcome,[4],inactive
same,outcome,[5],inactive
same,outcome,[6],inactive
same,outcome,[7],inactive
CC(C)N(Cc1ccccc1)C(=O)C(C)(C)C,outcome,[1],inactive
same,outcome,[2],inactive
same,outcome,[3],inactive
same,outcome,HGF (gene 3082),inactive
same,AC50,[4],25.6 µM (active)
same,outcome,[5],inactive
same,outcome,[7],inactive
